In the library only some 21% were active in any assay of this set; here they are far more common.
SARS PLpro yeast: inhibitors of SARS-CoV papain-like protease in yeast. S. cerevisiae expressing SARS-CoV PLpro, growth rescue. 0.19% of 330,000 active. Potency, µM (doses to about 32.9 µM), most hits filed as activators; further: nearly all actives have a fitted effect of over 55% in size
NS1 function inh: inhibitors of influenza NS1 protein function. Potency, µM (top dose mostly 46.1 µM). AID 2326. 0.4% of 270,000 active; further: actives are rising curves; nearly all actives have a fitted effect of over 50% in size
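A cell-based growth assay was used: compounds that relieve NS1-induced slow growth of budding yeast raise OD600. Assay medium was yeast nitrogen base with ammonium sulphate and -URA supplement, pH 6.0, with 2% galactose.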
Pf growth 96h: P. falciparum growth inhibition at 96 hours | P. falciparum luciferase reporter growth, 96 h | 6.9% of 320,000 active | Potency, µM (titrated, usually from 28.7 µM), hits mostly inhibitors; active means well fitted inhibition curve with a large enough effect; inconclusive means small, poorly fitted or top-dose-only effect, or another doubt; inactive means no such curve, though single readings can be large or run the other way
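Plates of compound plus infected erythrocytes (2% hematocrit, 0.05% parasitemia final) incubate 96 hours, 37 C, 5% CO2. Detection reagent added; reduced luminescence from the parasites' luciferase reporter flags inhibition.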
Pf growth 48h: inhibits P. falciparum growth in the first generation, 48 h; Potency, µM (top dose mostly 28.7 µM), actives largely listed as inhibitors; P. falciparum luciferase growth in erythrocytes, 48 h; 5.9% of 310,000 active; AID 504832; active means well fitted inhibition curve with a large enough effect; inconclusive means small, poorly fitted or top-dose-only effect, or another doubt; inactive means no such curve, though single readings can be large or run the other way
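In quantitative HTS format, infected erythrocytes bearing luciferase-reporter parasites were treated for a single generation at 37 C. Luminescence after adding detection reagent served as the growth measure.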
CHX counter: affects cycloheximide protein synthesis inhibition readout, counter-screen. cell reporter, cycloheximide protein synthesis inhibition counterscreen. max response, %. 12% of 300,000 active; in the data active means max response mostly above about 13%, no sharp cut-off; inactive means mostly below about 14%; further: read at 38.3 µM for the half of the compounds with a filed dose
Shiga toxin inh: blocks Shiga toxin action in Vero cells | 9.2% of 290,000 active | Vero cells, Shiga toxin protein synthesis inhibition reporter | inhibition, % at 38.7 µM | AID 2315; in the data active means inhibition mostly above about 28%, no sharp cut-off; inactive means mostly below about 43%
Of the large screens only hits and unclear results are named; the others gave an inactive call. Unless noted, the call rests on the fitted dose curve.

Oc1ccc2ccccc2c1/C=N/c1nccs1	Pf growth 48h inconclusive (no result: Pf growth 96h)
CC(C)Cn1cc(C(=O)NC2CCN(Cc3ccccc3)CC2)c2c3ccccc3n(C)c2c1=O	Pf growth 96h inconclusive, Pf growth 48h 2.62µM
O=C(COC(=O)CCSc1ccccc1)NCc1ccc(F)cc1	none (no result: NS1 function inh)
Cc1cccc(C)c1OCC(O)CN1CCC(CN2C(=O)c3cccc4cccc(c34)C2=O)CC1 (stereo not drawn)	Pf growth 48h inconclusive (no result: Pf growth 96h)
Cc1c(C(=O)N(C)c2ccc(Cl)cc2)cnn1-c1ccccc1	Pf growth 96h inconclusive, CHX counter 50 (no result: Shiga toxin inh)
Cc1cccc(Nc2c([N+](=O)[O-])c(=O)n(C)c3ccccc23)c1	Pf growth 96h 10.4µM, Pf growth 48h 14.7µM
CN(CC(=O)Nc1cccc(F)c1)C(=O)C1(c2ccccc2)CC1	Pf growth 48h inconclusive (no result: NS1 function inh, CHX counter, Shiga toxin inh)
Clc1ccc2oc(SCc3cccnc3)nc2c1	CHX counter 23, Shiga toxin inh 66
CCOc1ccc(CC2S/C(=N/c3ccccn3)NC2=O)cc1 (stereo not drawn)	Pf growth 48h 14.7µM
CCCCCOc1ccc(CSc2n[nH]c(C)n2)cc1	none
Cc1ccc(C)n1-c1ccc(N2CCOCC2)c(Br)c1	SARS PLpro yeast inconclusive, Pf growth 96h 15µM (no result: Pf growth 48h)
COC(=O)c1cc(C(=O)OCC(=O)Nc2ccccc2OC(F)F)cc([N+](=O)[O-])c1	none
O=C(COC(=O)c1cc2ccccc2cc1O)NC(=O)NCc1ccco1	none (no result: NS1 function inh)
CC(C)OC(=O)CSc1nc2ncccc2[nH]1	none
O=c1c2ccccc2n2c(-c3cccc(Cl)c3)nnc2n1Cc1ccccc1	Pf growth 96h inconclusive
CC(=O)Nc1ccc(/C=N/OCC(=O)Nc2ccc(C)cc2)cc1	CHX counter 23, Shiga toxin inh 15
Cc1cccc(NC(=O)C2CCCN2S(=O)(=O)c2ccc3c(c2)n(C)c(=O)c(=O)n3C)c1 (stereo not drawn)	Pf growth 96h 8.3µM
O=C(O)C(Cc1ccccc1)N1C(=O)c2ccccc2C1=O (stereo not drawn)	Pf growth 96h 15µM (no result: Pf growth 48h)
CN(CCc1ccccn1)C(=O)Nc1ccc(Cl)cc1	CHX counter 32 (no result: SARS PLpro yeast)
O=C1CCCC/C1=C/Nc1ccc(S(=O)(=O)Nc2ncccn2)cc1	none
COc1cccc(NC(=O)c2cccc(C)c2[N+](=O)[O-])c1	Pf growth 96h inconclusive, CHX counter 28, Shiga toxin inh 125
Clc1ccccc1C(c1ccccc1)(c1ccccc1)n1ccnc1	Pf growth 96h 1.4µM, Pf growth 48h 0.64µM
CN(C)C(=O)COc1ccc2c(-c3ccccc3)cc(=O)oc2c1	none
CCOC(=O)c1cnc(SCC(C)C)nc1N	CHX counter 52, Shiga toxin inh active
O=C(NCc1ccc2c(c1)OCO2)C1CC(=O)N(CCc2ccc(Cl)cc2)C1 (stereo not drawn)	none
Cc1ccc(CNC(=O)Nc2ccccc2)n1C	CHX counter 17
Cc1ccccc1-c1nnn(CC(=O)NCc2ccc3c(c2)OCO3)n1	none
Cc1cc(NC(=O)CSc2nnnn2C2CCCC2)no1	Pf growth 96h 7.4µM
CSc1nc(=S)n(-c2cc(C)ccc2C)c(C)c1C(C)=O	none
COc1ccc(N2CCN(C(c3ccccc3OC)c3nnnn3C3CCCC3)CC2)cc1 (stereo not drawn)	Pf growth 48h 14.7µM (no result: Pf growth 96h)
O=C(Nc1cc(Cl)ccc1O)c1cc(-c2ccco2)on1	Pf growth 48h inconclusive, CHX counter 39.8, Shiga toxin inh 79.7
Cc1nc2scc(-c3ccccc3)c2c(=O)o1	Pf growth 96h inconclusive
O=C(NC1CCCC1)c1cc2cc(Br)ccc2o1	CHX counter 51.3, Shiga toxin inh 92.5
Clc1ccc2oc(-c3cccnc3)nc2c1	CHX counter 47, Shiga toxin inh 85 (no result: Pf growth 96h)
CCN(CCCNC(=O)CN(C)S(=O)(=O)c1ccc2c(c1)CCC(=O)N2)c1cccc(C)c1	Pf growth 48h inconclusive
COc1ccc(C2c3ccc(O)cc3Oc3ncn4nc(-c5ccco5)nc4c32)cc1OC (stereo not drawn)	Pf growth 48h inconclusive
CCOC(=O)c1ccc2c(c1)N(CC(=O)N1CCCC1)C(=O)C(C)(C)O2	none
COc1ccc(Cl)cc1C(=O)NNC(=O)COC(=O)CC(NC(C)=O)c1ccccc1 (stereo not drawn)	none (no result: NS1 function inh, CHX counter, Shiga toxin inh)
CC/C(=N\NC(=O)Nc1ccccc1)c1ccccc1	Pf growth 96h inconclusive, CHX counter 19.4
COc1cc(C(C)=O)ccc1COc1ccc(C(=O)O)cc1OC	none
O=C(Cc1cccc(F)c1F)NC1CCCN(Cc2ccc(Cl)cc2)C1 (stereo not drawn)	Pf growth 96h inconclusive, Pf growth 48h inconclusive
CCCn1nnc(NC(=O)c2ccc(Cl)cc2Cl)n1	Pf growth 96h inconclusive, CHX counter 45.0, Shiga toxin inh 112.9
O=C(CSc1nnnn1C1CCCCC1)NCCc1ccccc1	CHX counter 62, Shiga toxin inh 42 (no result: Pf growth 96h)
CCOC(=O)c1cnc(SCc2cccc(C)c2)nc1N	CHX counter 53, Shiga toxin inh 54
CCCCn1c(NC(=O)C2CCCCC2)nc2ccccc21	Pf growth 48h inconclusive (no result: Pf growth 96h)
CCN(C(=S)Nc1ccc(C(C)=O)cc1)C1CCCCC1	none (no result: NS1 function inh)
COc1ccc(-c2coc3cc(O)cc(O)c3c2=O)cc1	CHX counter 49.8, Shiga toxin inh 93.5
O=c1ccc(-c2ccc(S(=O)(=O)Nc3cccc([N+](=O)[O-])c3)s2)n[nH]1	none
CCCC(=O)Nc1ccc(N2CCOCC2)cc1	none
CN(Cc1ccccc1)C(=O)C1CCN(S(=O)(=O)c2cccc3nonc23)CC1	Pf growth 96h 13µM
Cc1cccc(C)c1OCc1cc(C(=O)N2CC3C[C@@H]4CC2C[C@H](C3)C4)no1	CHX counter 65, Shiga toxin inh 96
NC(=O)c1ccccc1NCC(=O)c1ccc(Cl)cc1	Pf growth 96h inconclusive (no result: Pf growth 48h)
COc1cc(/C=N/NC(=O)c2ccc3c(c2)OCO3)ccc1O	NS1 function inh inconclusive, CHX counter 63.4, Shiga toxin inh 81.3
O=C(NCc1ccccc1)C1(C(F)(F)F)C/C(=C\Cc2ccccc2)CCCO1 (stereo not drawn)	none (no result: SARS PLpro yeast, NS1 function inh, Pf growth 96h, Pf growth 48h)
CCOc1ccc(-c2cc(C(=O)OC)[nH]n2)cc1	CHX counter 43, Shiga toxin inh 89
CCOc1cc(N2CCOCC2)c(OCC)cc1NC(=O)c1c(-c2ccccc2Cl)noc1C	Pf growth 96h inconclusive, Pf growth 48h 5.86µM (no result: NS1 function inh)
Cc1ccc(Nc2nc3ccccc3c(=O)s2)cc1	Pf growth 96h inconclusive

Bioassay records (PubChem)
